# Laboratory results taken from PubChem BioAssay AID504332 (National Center for Advancing Translational Sciences (NCATS), 2011).
# Among all 350,000 compounds or so, about 31,000 (8.9%) were called active. About 15% were inconclusive and are not listed. This excerpt belongs to a sample that is enriched for actives. Unmarked numbers belong to inactive results. Calls follow the shape of the dose curve; as a rule, active = well fitted inhibition curve with a large enough effect; inconclusive = small, poorly fitted or top-dose-only effect; inactive = no such curve, though single readings can be large or run the other way.
# Biological target: Histone-lysine N-methyltransferase EHMT2 (Homo sapiens) (UniProt Q96KQ7)
# Sequence (Q96KQ7 913-1193 limits assumed): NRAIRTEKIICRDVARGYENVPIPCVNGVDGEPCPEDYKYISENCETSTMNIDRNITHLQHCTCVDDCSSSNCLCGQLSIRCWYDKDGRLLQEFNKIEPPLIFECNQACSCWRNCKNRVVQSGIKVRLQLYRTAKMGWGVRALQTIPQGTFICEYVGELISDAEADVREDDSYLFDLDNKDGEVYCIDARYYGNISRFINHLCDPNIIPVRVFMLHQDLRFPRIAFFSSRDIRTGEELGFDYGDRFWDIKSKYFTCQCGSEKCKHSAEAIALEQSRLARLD
# Assay: qHTS Assay for Inhibitors of Histone Lysine Methyltransferase G9a; also: nearly all actives have a fitted effect of over 75% in size
# Conditions: G9a H3K9 monomethylation, AlphaScreen, 2 h; series mostly up to 59 µM; activity, negative = inhibition: at the top concentration
# How it was run: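 Methyltransferase reactions run at room temperature for 2 h (20 nM enzyme, 500 nM biotin-H3K9 peptide, 20 uM SAM) after a 15 min compound preincubation; product detected by AlphaScreen beads and anti-H3K9me1 antibody.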
# % is scaled to controls: 0 for no effect and ±100 for the full control effect; potency is read from the fitted curve at half-maximal effect.
SMILES,"activity, negative = inhibition",Potency
Cc1c(Cl)cccc1NC(=O)Cn1cc(C(=O)c2cccs2)c2ccccc21,5.79%,
C/C(=N\NC(=O)COc1c(C)cccc1C)c1cccs1,26.6% [at 102 µM],
O=C(c1ccccc1F)N1CCN(S(=O)(=O)c2ccc(Br)cc2)CC1,27% [at 102 µM],
Cc1nn(Cc2ccccc2)c(C)c1C(=O)NCCN1C(=O)S/C(=C\c2ccc(F)cc2)C1=O,7.37%,
COc1ccc(S(=O)(=O)N2CCOCC2)cc1NC(=O)c1ccc(OCC(C)C)c(OC)c1,22.9% [at 2.33 µM],
CCC(=O)Nc1ccc(-c2ccc(N3CCCCC3)nn2)cc1,8.38%,
O=C(O)CSc1ccc(S(=O)(=O)N2CCCC2)cn1,-37.2% [at 2.33 µM],
CCOC(=O)C1CCCN(C(=O)/C=C/c2ccc(OC)cc2)C1 (stereo unspecified),-38% [at 102 µM],
O=C(Nc1nnc(CCOCCOCCc2nnc(NC(=O)c3ccco3)s2)s1)c1ccco1,,14.1 µM (active)
Cc1ccc(C2=CSC3=NS(=O)(=O)CCN23)cc1C,-0.694%,
CC(C)(C)OC(=O)NCCCCCNC(=O)c1nc[nH]c1C(=O)NCc1ccccc1,24.5% [at 2.33 µM],
CC1=C(C(=O)OCC(C)C)C(c2ccc(OCc3ccccc3)cc2)N2C(=O)CCSC2=N1 (stereo unspecified),-28.6%,
COc1ccc2nc(Nc3nc(-c4cc5ccccc5oc4=O)cs3)sc2c1,22.6%,
COc1ccc(C2Sc3ccccc3NC3=C2C(=O)c2ccccc23)c(OC)c1OC (stereo unspecified),,11.2 µM (active)
O=S(=O)(c1ccc(SCc2ccc(Br)cc2)nc1)N1CCOCC1,-2.71% [at 12.7 µM],
CC(C)N(C(=O)CSc1nnc(NC2CC2)s1)c1ccccc1,-6.53% [at 0.501 µM],
COc1ccc(N2CC(NS(=O)(=O)c3ccc4ccccc4c3)CC2=O)cc1 (stereo unspecified),-44.8% [at 102 µM],
Cc1ccc(-n2ccc(=O)c(C(=O)O)n2)cc1,-6.92%,
COc1cccc(NC(=O)C(Sc2nc3ccccc3c(=O)n2CC(C)C)c2ccccc2)c1 (stereo unspecified),,79.4 µM (active)
CCc1ccccc1NC(=O)c1ccc(F)c(S(=O)(=O)NC2CCCCCC2)c1,-9.97%,
Cc1cc(/C=C2/C(=N)N3C(=NC2=O)SN=C3S(C)(=O)=O)c(C)n1-c1ccccc1,,35.5 µM (active)

SMILES,"activity, negative = inhibition",Potency
Cc1ccc(-c2csc(N3CCN(c4cc5c(cc4Cl)nc(-c4ccncc4)n5CCOCCO)CC3)n2)cc1,,50.1 µM (active)
COc1ccc(-c2onc(C)c2C)cc1S(=O)(=O)NCCc1ccccc1,4.98%,
COc1ccc(CCN(C(=O)COc2ccccc2)c2nc(-c3ccccc3)cs2)cc1OC,-1.75%,
COc1cccc(N2CCN(CC(=O)Nc3ccnn3C3CCCC3)CC2)c1,3.38% [at 12.7 µM],
Fc1ccc(C(Nc2ccc(Cl)c(C(F)(F)F)c2)c2nnc(-c3ccccc3)o2)cc1 (stereo unspecified),31.9%,
COc1cccc(-n2c(SCC(=O)c3c[nH]c4ccccc34)nc3ccccc3c2=O)c1,11.3%,
Cc1ccc(F)cc1NC(=O)CSCc1c(C)noc1C,28% [at 12.7 µM],
CCCCN(C(=O)c1ccc(S(=O)(=O)N2CCOCC2)cc1)C1CCS(=O)(=O)C1 (stereo unspecified),4.15% [at 0.501 µM],
COc1ccc(C(=O)Nc2cccc(C(=O)OCc3cc(=O)n4c5c(sc4n3)CCCC5)c2)cc1,9.1%,
CC(NCC(=O)Nc1ccccc1C(=O)NC1CC1)c1ccccc1Cl (stereo unspecified),3.45% [at 12.7 µM],
CC(=O)NC1(c2cccc(F)c2)CCN(CC(=O)NC(C)C)CC1,-5.2% [at 12.7 µM],
COc1ccc(C(=O)NC2CC2)cc1OC1CCN(Cc2ccc(SC)cc2)CC1,-9.68%,
COCCN1C(=O)C(=O)/C(=C(/O)c2ccc(S(=O)(=O)N3CCOCC3)cc2)C1c1ccc(O)c(OC)c1 (stereo unspecified),-19.1% [at 102 µM],
N#C/C(=C\C1=C(N2CCOCC2)C(=C\c2ccccc2)/CC1)C(=O)Nc1ccccc1F,,7.08 µM (active)
CCCN(CCC)C(=O)C(Cc1ccccc1)NS(=O)(=O)c1ccc2c(c1)c(=O)n(C)c(=O)n2C (stereo unspecified),-5.06%,
O=C(CSCC(=O)Nc1cccc([N+](=O)[O-])c1)Nc1ccccc1,-22.9%,
O=C(NCCS(=O)(=O)N1CCN(c2ccc(F)cc2)CC1)c1ccccc1Br,2.38%,
CCC(=O)c1cc(F)ccc1OCC(=O)Nc1ccc2c(c1)OCCO2,-5.64% [at 12.7 µM],
CN(CC(=O)NCC(c1ccccc1)N1CCCC1)S(=O)(=O)c1ccc(Cl)cc1 (stereo unspecified),-5.36% [at 12.7 µM],
O=S(=O)(c1ccc2nc(NCc3ccccc3Cl)ccc2c1)N1CCCCC1,,7.94 µM (active)
Cc1cc(C)nc(SCC(=O)c2ccc(Cl)cc2)n1,4.59% [at 102 µM],

SMILES,"activity, negative = inhibition",Potency
N#CCSc1nn(-c2ccc(F)cc2)c(=S)s1,-42.3% [at 102 µM],
CCOc1ccc(OCC)c(NC(=O)C(NS(=O)(=O)c2ccc3c(c2)oc(=O)n3C)C(C)C)c1 (stereo unspecified),,56.2 µM (active)
CCc1ccc(C(=O)NNC(=O)C2CCN(c3ncnc4sc(C)c(C)c34)CC2)cc1,-1.98% [at 102 µM],
CCOc1ccc(CCNC(=O)COC(=O)CCS(=O)(=O)c2ccc(C)cc2)cc1OCC,-3.67% [at 0.501 µM],
O=C(COc1ccc(Cl)cc1)Nc1ccc2oc(=O)ccc2c1,14.1% [at 102 µM],
O=C(COC(=O)Cn1[nH]c(=O)c2ccccc2c1=O)Nc1c(Cl)cccc1C(F)(F)F,2.11% [at 0.501 µM],
Cc1ccccc1-c1n[nH]c(=S)n1C,,10 µM (active)
N/C(=N\OC(=O)/C=C/c1ccccc1)c1ccc(Br)cc1,23.4% [at 102 µM],
Cc1nn(C)c2c1c(C(F)(F)F)cc(=O)n2C(C)C(=O)NCc1ccc(Cl)cc1 (stereo unspecified),9.14%,
O=C(CN1c2ccccc2S(=O)(=O)c2ccccc21)Nc1cccc(C(F)(F)F)c1,-10.5%,
COc1ccccc1-c1cc(C(F)(F)F)nc(S(=O)(=O)CCCC(=O)Nc2ccc(F)cc2F)n1,-1.07%,
CCN1/C(=C\c2ccc3ccccc3[n+]2CC)Sc2cc(C)ccc21,,22.4 µM (active)
CCOC(=O)[C@H]1[C@H]2COc3ccc(OC)cc3[C@@H]2N2C(=O)c3ccc(F)cc3NC(=O)[C@@]12C,22.3% [at 2.33 µM],
Cc1nnc(NC(=O)c2ccc3nccnc3c2)s1,,50.1 µM (active)
Cc1ccc(OCCC(=O)OCC(=O)N2c3ccccc3NC(=O)C2(C)C)cc1,-0.939%,
Cn1c(=O)cc(OCC(=O)N2CCN(c3ccccc3)CC2)c2ccccc21,3.66%,
CCCCOc1ccc(Cl)cc1CSc1nncn1N,,7.08 µM (active)
O=C(N1CCOCC1)N1CCOCC1,9.64%,
C/C(=N\NC(=S)NCc1ccccc1)C1CCCCC1,,35.5 µM (active)
